Source: PubChem BioAssay (Tox21)
Several values for one entry are separate records, joined by “and”; a condition that tells them apart may be missing. Identical values can stand only once. Records with an inconclusive call do not appear. Entries that show only a call come without a potency. Some compounds were tested as several samples or in several runs, with calls that do not always agree. Activity calls are given as the source filed them. The call rests on the fitted dose curve; in most records, active means well fitted cell-killing curve with a large enough effect in the repeat runs; inconclusive means weak or mixed curves; inactive means flat fitted curve, though single readings scatter.

experiment: qHTS RealTime-Glo MT Cell Viability Assay in HepG2 cells - 16 hour (AID 1224885); conditions: RealTime-Glo luminescence; series mostly up to 76.8 µM; further: nearly all actives have a fitted effect of over 50% in size
Source text: U.S. Tox21 Program National Center for Advancing Translational Sciences [NCATS] NIH Chemical Genomics Center [NCGC] U.S. Environmental Protection Agency [EPA] National Institutes of Environmental Health Sciences [NIEHS] National Toxicology Program [NTP] U.S. Food and Drug Administration [FDA] Tox21 Assay Overview: Measure of cell viability is critical in the cell-base assay. Analysis of cell viability is necessary for the characterization of cell responses to cytotoxic drugs and environmental stress. A RealTime-Glo MT Cell Viability Assay to monitor cell viability in real time of continues cell culture during 40 hours of compound treatment was used to screen Tox21 10K library compounds in HepG2 cells. The RealTime-Glo MT Cell Viability Assay is a nonlytic, homogeneous, bioluminescent method to measure cell viability in real time using a simple, plate-based method. The assay involves adding NanoLuc luciferase and a cell-permeant prosubstrate to cells in culture. Viable cells reduce the proprietary prosubstrate to generate a substrate for NanoLuc luciferase. This substrate diffuses from cells into the surrounding culture medium, where it is rapidly used by the NanoLuc Enzyme to produce a luminescent signal. The signal correlates with the number of viable cells, making the assay well suited for cytotoxicity studies.
Tox21 Assay Protocol Summary: The mixture of HepG2 cell suspension and reagents were dispensed at 600cells/6 ul/well in 1536-well tissue culture treated black solid bottom plates using a Multidrop dispenser. After the assay plates were incubated at a 37 C/5% CO2 incubator for 5 hours, 23 nL of compounds dissolved in DMSO, positive and negative controls was transferred to the assay plate by a pintool work station. The plates were incubated at 37 C for 40 hours. The luminescence intensity were measured at 0h, 8h, 16h, 24h, 32h and 40h time points using ViewLux plate reader during compound treatment.
Potency means the concentration at half of the fitted maximal effect.

| SMILES | Potency |
| --- | --- |
| CCCCOCCOP(=O)(OCCOCCCC)OCCOCCCC | inactive |
| O=[N+]([O-])c1cccc2ccccc12 | inactive |
| C=CC(=O)OCCO | inactive |
| O=C1C=CC(=O)C=C1 | inactive |
| CCOc1cc(Oc2ccc(C(F)(F)F)cc2Cl)ccc1[N+](=O)[O-] | inactive |
| S=C1NCCN1 | inactive |
| Brc1ccc(Oc2cc(Br)c(Br)cc2Br)c(Br)c1 | inactive |
| Oc1c(Cl)c(Cl)c(Cl)c(Cl)c1Cl | inactive |
| CC(C)C(=O)OCC(C)(C)C(OC(=O)C(C)C)C(C)C (stereo not given) | inactive |
| COC(=O)c1sccc1S(=O)(=O)NC(=O)Nc1nc(C)nc(OC)n1 | inactive |
| ClC1C(Cl)C(Cl)C(Cl)C(Cl)C1Cl (stereo not given) | inactive |
| CC1(C)C(C=C(Cl)Cl)C1C(=O)OC(C#N)c1cccc(Oc2ccccc2)c1 (stereo not given) | inactive |
| Oc1cc(Cl)ccc1Oc1ccc(Cl)cc1Cl | 22.4 µM (active) and 23.9 µM (active) |
| O=P(O)(O)CCCl | inactive |
| C1=Cc2cccc3cccc1c23 | inactive |
| N#Cc1cc(Br)c(O)c(Br)c1 | inactive |
| N#CC(Br)Br | inactive |
| CC(C)(OOC(C)(C)c1ccccc1)c1ccccc1 | inactive |
| c1cc(OCC2CO2)ccc1Cc1ccc(OCC2CO2)cc1 (stereo not given) | inactive |
| Cc1ccc(OP(=O)(Oc2ccc(C)cc2)Oc2ccc(C)cc2)cc1 | inactive |

| SMILES | Potency |
| --- | --- |
| c1ccc(NNc2ccccc2)cc1 | inactive |
| CCC(C)c1ccc(O)cc1 (stereo not given) | inactive |
| CC(C)=CC1C(C(=O)OCc2coc(Cc3ccccc3)c2)C1(C)C (stereo not given) | inactive |
| c1ccc(P(c2ccccc2)c2ccccc2)cc1 | inactive |
| O=Cc1ccco1 | inactive |
| CCN(CC)N=O | inactive |
| O=[N+]([O-])c1c(Cl)c(Cl)c(Cl)c(Cl)c1Cl | inactive |
| CCCCCc1cc(O)cc(O)c1 | inactive and 43.6 µM (active) |
| Cc1ccc(N)c(N)c1 | inactive |
| CCOC(=S)S | inactive |
| Clc1nc(Cl)nc(Cl)n1 | inactive |
| COP(=S)(OC)Oc1cc(Cl)c(Cl)cc1Cl | inactive |
| N#CCCCl | inactive |
| COP(=O)(OC)OC | inactive |
| O=C(NC(=O)c1c(F)cccc1F)Nc1ccc(Cl)cc1 | inactive |
| Cc1cc(C)cc(C)c1 | inactive |
| CC(C)(C)c1ccccc1O | inactive |
| CCCCCCCCC(=O)NCc1ccc(O)c(OC)c1 | inactive |
| CCCCN(CC)c1c([N+](=O)[O-])cc(C(F)(F)F)cc1[N+](=O)[O-] | inactive |
| Nc1ccc(-c2ccc(N)c(N)c2)cc1N | inactive |
